Test [1] is described as follows: NCI Yeast Anticancer Drug Screen. Data for the rad50 strain (AID 155).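 Note: 0% = growth of vehicle-only cultures of the same strain.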 The following applies: S. cerevisiae rad50 strain growth inhibition, stronger effect = higher value. The method in brief:
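Yeast carrying a defined DNA repair defect were exposed to test compounds, and growth was compared with vehicle-treated controls to give percent inhibition.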

Test [2] in a line: NCI Yeast Anticancer Drug Screen. Data for the mec2-1 strain (AID 157). The following applies: S. cerevisiae mec2-1 strain, stronger effect = higher value. The procedure, abridged: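 Readout is yeast growth inhibition, normalised to vehicle-treated controls, in the mec2-1 strain exposed to compound.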
Test [3] can be described thus: NCI Yeast Anticancer Drug Screen. Data for the sgs1 mgt1 strain (AID 161).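 Note: 0% = growth of cultures given vehicle only.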 The following applies: S. cerevisiae sgs1 mgt1 strain, stronger effect = higher value. The method in brief:
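Growth of a repair-deficient yeast mutant was monitored after compound treatment and expressed as inhibition relative to vehicle-treated cultures.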

Test [4] is described as follows: NCI Yeast Anticancer Drug Screen. Data for the cln2 rad14 strain (AID 165).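 Note: 0% = growth equal to vehicle treated cultures.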 The conditions noted are these: S. cerevisiae cln2 rad14 strain, stronger effect = higher value. The procedure, abridged:
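Relative to vehicle controls, growth inhibition of compound-treated cln2 rad14 yeast was recorded.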

Test [5] can be described thus: NCI Yeast Anticancer Drug Screen. Data for the bub3 strain (AID 167). The following applies: S. cerevisiae bub3 mutant strain, stronger effect = higher value. The method in brief: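 Compounds were applied to a genetically altered yeast strain carrying a cell-cycle control defect. Growth inhibition was scored against vehicle-treated controls.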
Test [6] is described as follows: NCI Yeast Anticancer Drug Screen. Data for the mlh1 rad18 strain (AID 175). The following applies: S. cerevisiae mlh1 rad18 strain growth inhibition, stronger effect = higher value. The procedure, abridged: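 Test agents were incubated with a yeast strain of defined genotype (DNA damage repair defect). Inhibition of growth was derived by comparison with vehicle-exposed cultures.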

The mark [7] stands for this setting: at 5.0 µM (retest, dose inferred, filed as 0.5).
[8] abbreviates: at 50.0 µM (retest, dose inferred, filed as 5.0).

About 79,000 compounds went through this panel and 15% of them were active in at least one assay; those are over-represented in the sample as a whole. Values without a mark were called inactive. Active and inactive are the calls of the source. Cut-off read from the data, not from the text of the source: active = growth inhibition above about 70%; inactive = the rest.

Consider `O=C(O)c1ccccc1-c1c2cc([N+](=O)[O-])c(=O)c(Br)c-2oc2c(Br)c(O)c([N+](=O)[O-])cc12`, for which the growth inhibition in test [1] (setting [7]) was 27%; in test [1] (setting [8]) it was 91% (active); in test [1] (at 50.0 µM) it was 77.5% (active); in test [2] (setting [7]), 29%; in test [2] (setting [8]), 93% (active); in test [2] (at 50.0 µM), 82.1% (active). For the same compound, the growth inhibition in test [3] (setting [7]) was 25%; in test [3] (setting [8]), 66%; in test [3] (at 50.0 µM), 62%; in test [4] (setting [7]), 34%; in test [4] (setting [8]), 66%; in test [4] (at 50.0 µM), 88.5% (active). Moreover, the growth inhibition in test [5] (setting [7]) was 32%; in test [5] (setting [8]) it was 75% (active); in test [5] (at 50.0 µM) it was 66.5%; in test [6] (setting [7]), 42%; in test [6] (setting [8]) it was 96% (active); in test [6] (at 50.0 µM) it was 72.1% (active).
Turning to `Cc1cc(=O)n(C)c2c(C)cccc12`, the growth inhibition is -163% in test [1] (setting [7]); -139% in test [1] (setting [8]); 12.9% in test [1] (at 50.0 µM); -47% in test [2] (setting [7]); -47% in test [2] (setting [8]); 15.9% in test [2] (at 50.0 µM). In addition, the growth inhibition in test [3] (setting [7]) was -60%; in test [3] (setting [8]) it was -57%; in test [3] (at 50.0 µM) it was 12.4%; in test [4] (setting [7]), -56%; in test [4] (setting [8]) it was -50%; in test [4] (at 50.0 µM), 46.3%. Further, the growth inhibition in test [5] (setting [7]) is -73%; in test [5] (setting [8]), -72%; in test [5] (at 50.0 µM), -2.85%; in test [6] (setting [7]), -145%; in test [6] (setting [8]), -107%; in test [6] (at 50.0 µM) it was 10.2%.
Take `COC1/C=C\OC2(C)Oc3c(C)c(O)c4c(c3C2=O)C2=NC(C)(C)N(c3ccccc3)C2=C(NC(=O)/C(C)=C\C=C\C(C)C(O)C(C)C(O)C(C)C(OC(C)=O)C1C)C4=O` (configuration not stated): the growth inhibition is -2% in test [1] (setting [7]); 78% (active) in test [1] (setting [8]); 24.9% in test [1] (at 50.0 µM); -2% in test [2] (setting [7]); 95% (active) in test [2] (setting [8]); 53.5% in test [2] (at 50.0 µM). Moreover, the growth inhibition in test [3] (setting [7]) was -2%; in test [3] (setting [8]), 85% (active); in test [3] (at 50.0 µM), 72.8% (active); in test [4] (setting [7]) it was 2%; in test [4] (setting [8]), 91% (active); in test [4] (at 50.0 µM) it was 39.9%. The growth inhibition in test [5] (setting [7]) was -7%; in test [5] (setting [8]), 69%; in test [5] (at 50.0 µM) it was 27.9%; in test [6] (setting [7]) it was -2%; in test [6] (setting [8]) it was 86% (active); in test [6] (at 50.0 µM) it was 51.9%.
With `OCCN=Cc1cccs1`, the growth inhibition in test [1] (setting [7]) was 1%; in test [1] (setting [8]), 3%; in test [1] (at 50.0 µM) it was 8.85%; in test [2] (setting [7]), -2%; in test [2] (setting [8]) it was 5%; in test [2] (at 50.0 µM), 2.8%. For the same compound, the growth inhibition was -1% in test [3] (setting [7]); 2% in test [3] (setting [8]); 2.05% in test [3] (at 50.0 µM); 0% in test [4] (setting [7]); 1% in test [4] (setting [8]); 13.7% in test [4] (at 50.0 µM). In addition, the growth inhibition in test [5] (setting [7]) was 1%; in test [5] (setting [8]) it was 2%; in test [5] (at 50.0 µM) it was 8.25%; in test [6] (setting [7]), -25%; in test [6] (setting [8]) it was 5%; in test [6] (at 50.0 µM) it was 3.4%.
For the compound `O=C(C[N+]12CN3CN(CN(C3)C1)C2)c1ccc(Cl)cc1Cl`, the growth inhibition was -2% in test [1] (setting [7]); -4% in test [1] (setting [8]); 99.3% (active) in test [1] (at 50.0 µM); 9% in test [2] (setting [7]); 5% in test [2] (setting [8]); 99.5% (active) in test [2] (at 50.0 µM). The growth inhibition is -20% in test [3] (setting [7]); -4% in test [3] (setting [8]); 99.4% (active) in test [3] (at 50.0 µM); -1% in test [4] (setting [7]); -6% in test [4] (setting [8]); 99.2% (active) in test [4] (at 50.0 µM). In addition, the growth inhibition was 0% in test [5] (setting [7]); -2% in test [5] (setting [8]); 99.3% (active) in test [5] (at 50.0 µM); -12% in test [6] (setting [7]); -26% in test [6] (setting [8]); 99.4% (active) in test [6] (at 50.0 µM).
Take `Nc1ccc(-c2ccc(Cl)cc2)cc1`: the growth inhibition was 0% in test [1] (setting [7]); 96% (active) in test [1] (setting [8]); 96.7% (active) in test [1] (at 50.0 µM); -2% in test [2] (setting [7]); 61% in test [2] (setting [8]); 78.7% (active) in test [2] (at 50.0 µM). For the same compound, the growth inhibition is -1% in test [3] (setting [7]); 78% (active) in test [3] (setting [8]); 94.5% (active) in test [3] (at 50.0 µM); -6% in test [4] (setting [7]); 93% (active) in test [4] (setting [8]); 92.2% (active) in test [4] (at 50.0 µM). Moreover, the growth inhibition was 4% in test [5] (setting [7]); 61% in test [5] (setting [8]); 96.9% (active) in test [5] (at 50.0 µM); -1% in test [6] (setting [7]); 95% (active) in test [6] (setting [8]); 93.3% (active) in test [6] (at 50.0 µM).
Regarding `Cc1cc(N2C(=O)CCSC2=S)c([N+](=O)[O-])cc1C`, the growth inhibition in test [1] (setting [7]) was 32%; in test [1] (setting [8]) it was 99% (active); in test [1] (at 50.0 µM), 99.3% (active); in test [2] (setting [7]), 7%; in test [2] (setting [8]), 99% (active); in test [2] (at 50.0 µM), 99.6% (active). Besides, the growth inhibition in test [3] (setting [7]) was 60%; in test [3] (setting [8]), 99% (active); in test [3] (at 50.0 µM), 99.5% (active); in test [4] (setting [7]) it was -5%; in test [4] (setting [8]) it was 98% (active); in test [4] (at 50.0 µM), 98.5% (active). For the same compound, the growth inhibition in test [5] (setting [7]) is 14%; in test [5] (setting [8]) it was 99% (active); in test [5] (at 50.0 µM) it was 99.5% (active); in test [6] (setting [7]), 65%; in test [6] (setting [8]), 99% (active); in test [6] (at 50.0 µM) it was 99.4% (active).
As for `O=S(=O)(NC(=S)Nc1ccccc1)c1ccc(Br)cc1`, the growth inhibition in test [1] (setting [7]) was -4%; in test [1] (setting [8]), 24%; in test [1] (at 50.0 µM), 42.9%; in test [2] (setting [7]), -3%; in test [2] (setting [8]), 50%; in test [2] (at 50.0 µM), 47.1%. Also, the growth inhibition was 7% in test [3] (setting [7]); 53% in test [3] (setting [8]); 37.5% in test [3] (at 50.0 µM); -1% in test [4] (setting [7]); 2% in test [4] (setting [8]); 79.5% (active) in test [4] (at 50.0 µM). Moreover, the growth inhibition in test [5] (setting [7]) was -3%; in test [5] (setting [8]), 42%; in test [5] (at 50.0 µM), 67.8%; in test [6] (setting [7]), 21%; in test [6] (setting [8]), 68%; in test [6] (at 50.0 µM), 65.8%.
In the case of `CN1C(=O)c2cccc3c([N+](=O)[O-])ccc(c23)C1=O`, the growth inhibition in test [1] (setting [7]) was -2%; in test [1] (setting [8]), 55%; in test [1] (at 50.0 µM), 79.3% (active); in test [2] (setting [7]), -30%; in test [2] (setting [8]), 65%; in test [2] (at 50.0 µM) it was 17%. The growth inhibition in test [3] (setting [7]) was 3%; in test [3] (setting [8]), 68%; in test [3] (at 50.0 µM), 73.2% (active); in test [4] (setting [7]), 10%; in test [4] (setting [8]), 84% (active); in test [4] (at 50.0 µM), 56.1%. The growth inhibition was -9% in test [5] (setting [7]); 80% (active) in test [5] (setting [8]); 10.2% in test [5] (at 50.0 µM); 15% in test [6] (setting [7]); 75% (active) in test [6] (setting [8]); 27.6% in test [6] (at 50.0 µM).

For the origin of these results see PubChem BioAssay (NCI).
